Inconclusive results are not listed. The source made the active and inactive calls.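 How the source made its calls: active means all three exposure times show falling viability signal with fitted midpoint dose at most twice top tested dose; inconclusive means calls differ across the three exposure times; inactive means all three exposure times inactive.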
Experiment: viability loss in SR immunoblastic lymphoma – cell-based, Alamar Blue fluorescence, several timepoints, dry powder, mechanism study for HRAS target identification, late-stage follow-up (AID 720626)

Row | Structure (SMILES) | outcome
1 | CCC(=O)N(c1ccc(OC)c(Cl)c1)C(C(=O)NCCc1ccccc1)c1cccs1 (configuration not stated) | inactive
2 | Cc1onc(C(=O)N2CCN(C(c3ccncc3)c3ccncc3)CC2)c1[N+](=O)[O-] | inactive
